The structures appear in SMILES notation. This is part of a sample that, as a whole, favours compounds with a hit. Of some 79,000 tested, about 15% had one in any assay. Activity calls are given as the source filed them. No stated cut-off is given here; in the data, active means growth inhibition above about 70%; inactive means the rest.

The first assay in a line: NCI Yeast Anticancer Drug Screen. Data for the rad50 strain (AID 155).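 Further: 0% = growth of vehicle-only cultures of the same strain.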 The following applies: S. cerevisiae rad50 strain growth inhibition; at 50.0 µM; hits give high values. The method, boiled down:
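Compounds were tested on a yeast strain with an engineered DNA damage repair alteration; the reported value is growth inhibition normalised to vehicle treatment.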
On to `COC(=O)C(C)=C1CCCCC1`, for which the growth inhibition is 17.9% (inactive).

`CCn1c2ccccc2c2cc(N)c(N=Nc3ccc(-c4ccc(N)c(OC)c4)cc3OC)cc21`: the growth inhibition is 31.4% (inactive).

For the compound `O=S1C=Cc2ccccc21` (stereo not given), the growth inhibition was 9.8% (inactive).

In the case of `CCN(CC)c1ccc(N=C2C=CC(=O)C(C)=C2)c(C)c1`, the growth inhibition is -3.05% (inactive).

Take `N#CCCOCC(OCCC#N)C(OCCC#N)C(OCCC#N)C(COCCC#N)OCCC#N` (stereo not given): the growth inhibition was -9.85% (inactive).

`Nc1nc(N)nc(CNc2c(Br)cc(Br)cc2Br)n1`: the growth inhibition is 12% (inactive).

Regarding `CN(C)CC(c1ccccc1)C(O)(c1ccccc1)c1ccccc1` (stereo not given), the growth inhibition was -5.65% (inactive).

Regarding `CC(=O)N1C(Nc2nccs2)CCN1c1ccccc1` (stereo not given), the growth inhibition was -43.8% (inactive).

As for `O=C1C2CCSCN2C(=O)N1c1ccccc1` (stereo not given), the growth inhibition is -41.9% (inactive).

`CCCCc1c[nH]n(C(N)=NCCSCc2nc[nH]c2C)c1=O`: the growth inhibition is -7.15% (inactive).

Turning to `COc1ccc(/C(C#N)=C\c2ccc(N(C)C)cc2)cc1`, the growth inhibition is -4.8% (inactive).

`Nc1ccc(S(=O)(=O)OCCOc2ccccc2)cc1`: the growth inhibition was -2.85% (inactive).

For the compound `CN1CCC(O)(/C=C\C2(O)CCN(C)CC2)CC1`, the growth inhibition is -10.9% (inactive).

For `N#CC(C#N)CN(C1=NCCO1)c1cccc2c1CCCC2`, the growth inhibition was -16.6% (inactive).

In the case of `C(=C/c1ccc(-c2ccccc2)cc1)/C=C/c1ccc(-c2ccccc2)cc1`, the growth inhibition is 3.3% (inactive).

For the compound `CC(C)S(=O)(=O)/C=C(\I)c1ccccc1`, the growth inhibition is 3.7% (inactive).

`Cc1[nH]c(=O)nc(N/N=C/c2ccc(Cl)cc2)c1C(=O)Nc1ccc(Cl)cc1`: the growth inhibition is -5.35% (inactive).

With `c1cc(C2CCCCC2)ccc1C1CCCCC1`, the growth inhibition is -7.4% (inactive).

Turning to `CCOc1ccc(/C=C2\N=C(c3ccc([N+](=O)[O-])cc3)OC2=O)cc1`, the growth inhibition was 11.2% (inactive).

For the compound `CC(C)OC(=O)N1CCCC1`, the growth inhibition was 12% (inactive).

Regarding `CN(C(=O)Cl)c1ccccc1`, the growth inhibition is 9.1% (inactive).

Consider `O=C(O)c1cccc(Sc2ccccc2)c1`, for which the growth inhibition is -0.05% (inactive).

For the compound `C[C@@]1(N2C(=O)OC(c3ccccc3)C2=O)C(=O)N2CCS[C@@]21c1ccccc1` (stereo not given in full), the growth inhibition is 4.2% (inactive).

With `O=NN(CCCl)C(=O)N[C@H]1CCC[C@@H](O)C1`, the growth inhibition is 5.85% (inactive).

In the case of `Cc1cc2c(cc1C=O)C(C)(C)CCC2`, the growth inhibition was 9.75% (inactive).

Consider `COc1cccc(OC(=O)Nc2cccc(Cl)c2)c1`, for which the growth inhibition was 38.2% (inactive).

On to `CCOC(=O)CC1(O)C(=O)N(Cc2ccccc2)c2ccccc21` (stereo not given), for which the growth inhibition is 15.6% (inactive).

On to `CC1(C)S[C@H](c2ccccc2C(=O)O)N[C@@H]1CC(=O)O`, for which the growth inhibition was -35.3% (inactive).

`OCCN(CCO)c1cc(/C=C/c2c3ccccc3cc3ccccc23)nc2ccccc12`: the growth inhibition is 94.2% (active).

For `O=C(O)c1cc(C2CC2)nc2ccc(Br)cc12`, the growth inhibition is 13.6% (inactive).

With `COC(=O)C(Cc1nc2ccccc2[nH]c1=O)C(=O)C(=O)Nc1ccc(OC)cc1[N+](=O)[O-]` (stereo not given), the growth inhibition was -14.4% (inactive).

Consider `O=C1OCC(CN2CCC(n3c(=O)[nH]c4ccccc43)CC2)=C1c1ccccc1`, for which the growth inhibition is -12.2% (inactive).

For the compound `COc1cc2c(cc1OC)C(=O)/C(=C/c1ccc(N(C)C)cc1)CC2`, the growth inhibition was -39.5% (inactive).

Take `COc1ccc2c(c1)N=C(NNC1=Nc3cc(OC)ccc3SC1)CS2`: the growth inhibition is -9.1% (inactive).

As to `O=C1c2ccccc2N2OC3(N4CCOCC4)CCCC3C12c1ccccc1` (stereo not given), the growth inhibition was 57.5% (inactive).

Turning to `CC(=O)OCC(OC(C)=O)C1OC2OC(C)(C)OC2C1OS(C)(=O)=O` (stereo not given), the growth inhibition was 15.2% (inactive).

In the case of `O=C(c1ccccc1)[C@@H]1C[C@H](Sc2ccccc2)c2cc(Cl)ccc2N1`, the growth inhibition is 39.7% (inactive).

Take `O=C1CSSCC(=O)NCCCN1`: the growth inhibition was 2.25% (inactive).

As for `COC1(C)C=NCC(C)(C)NC(=O)C(C)(OC)C=NCC(C)(C)NC1=O` (stereo not given), the growth inhibition was -12.4% (inactive).

For the compound `Cc1cc(CC(=S)[S-])[n+](C)c(CC(=S)S)c1`, the growth inhibition is 12.2% (inactive).

A further assay can be described thus: NCI Yeast Anticancer Drug Screen. Data for the mec2-1 strain (AID 157). The following applies: S. cerevisiae mec2-1 strain, at 50.0 µM, hits give high values. The method, boiled down:
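mec2-1 yeast strain, carrying an alteration in DNA damage repair or cell cycle control, was exposed to compounds; growth inhibition was measured relative to vehicle-treated controls.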
Take `COC(=O)C(C)=C1CCCCC1`: the growth inhibition was -3.9% (inactive).

Consider `CCn1c2ccccc2c2cc(N)c(N=Nc3ccc(-c4ccc(N)c(OC)c4)cc3OC)cc21`, for which the growth inhibition was 0.65% (inactive).

For the compound `O=S1C=Cc2ccccc21` (stereo not given), the growth inhibition is 20.6% (inactive).

On to `CCN(CC)c1ccc(N=C2C=CC(=O)C(C)=C2)c(C)c1`, for which the growth inhibition was -14.6% (inactive).

Turning to `N#CCCOCC(OCCC#N)C(OCCC#N)C(OCCC#N)C(COCCC#N)OCCC#N` (stereo not given), the growth inhibition was -14.6% (inactive).

Turning to `Nc1nc(N)nc(CNc2c(Br)cc(Br)cc2Br)n1`, the growth inhibition is 24.6% (inactive).

`CN(C)CC(c1ccccc1)C(O)(c1ccccc1)c1ccccc1` (stereo not given): the growth inhibition was -2.75% (inactive).

With `CC(=O)N1C(Nc2nccs2)CCN1c1ccccc1` (stereo not given), the growth inhibition was -64.5% (inactive).

With `O=C1C2CCSCN2C(=O)N1c1ccccc1` (stereo not given), the growth inhibition was -14.9% (inactive).

With `CCCCc1c[nH]n(C(N)=NCCSCc2nc[nH]c2C)c1=O`, the growth inhibition was -18.4% (inactive).

As for `COc1ccc(/C(C#N)=C\c2ccc(N(C)C)cc2)cc1`, the growth inhibition was -13.1% (inactive).

Turning to `Nc1ccc(S(=O)(=O)OCCOc2ccccc2)cc1`, the growth inhibition is 7.6% (inactive).

With `CN1CCC(O)(/C=C\C2(O)CCN(C)CC2)CC1`, the growth inhibition was 21.7% (inactive).

As to `N#CC(C#N)CN(C1=NCCO1)c1cccc2c1CCCC2`, the growth inhibition is 8.4% (inactive).

In the case of `C(=C/c1ccc(-c2ccccc2)cc1)/C=C/c1ccc(-c2ccccc2)cc1`, the growth inhibition is 4% (inactive).

As for `CC(C)S(=O)(=O)/C=C(\I)c1ccccc1`, the growth inhibition was 8.7% (inactive).

In the case of `Cc1[nH]c(=O)nc(N/N=C/c2ccc(Cl)cc2)c1C(=O)Nc1ccc(Cl)cc1`, the growth inhibition was 16.4% (inactive).

With `c1cc(C2CCCCC2)ccc1C1CCCCC1`, the growth inhibition is -19.1% (inactive).

Consider `CCOc1ccc(/C=C2\N=C(c3ccc([N+](=O)[O-])cc3)OC2=O)cc1`, for which the growth inhibition is 19.8% (inactive).

In the case of `CC(C)OC(=O)N1CCCC1`, the growth inhibition is 13.8% (inactive).

Consider `CN(C(=O)Cl)c1ccccc1`, for which the growth inhibition is -9.35% (inactive).

On to `O=C(O)c1cccc(Sc2ccccc2)c1`, for which the growth inhibition is 9.25% (inactive).

On to `C[C@@]1(N2C(=O)OC(c3ccccc3)C2=O)C(=O)N2CCS[C@@]21c1ccccc1` (stereo not given in full), for which the growth inhibition was 2.6% (inactive).

Consider `O=NN(CCCl)C(=O)N[C@H]1CCC[C@@H](O)C1`, for which the growth inhibition is -3.35% (inactive).

In the case of `Cc1cc2c(cc1C=O)C(C)(C)CCC2`, the growth inhibition was 0.85% (inactive).

In the case of `COc1cccc(OC(=O)Nc2cccc(Cl)c2)c1`, the growth inhibition was 38.4% (inactive).

Regarding `CCOC(=O)CC1(O)C(=O)N(Cc2ccccc2)c2ccccc21` (stereo not given), the growth inhibition is -0.15% (inactive).

Regarding `CC1(C)S[C@H](c2ccccc2C(=O)O)N[C@@H]1CC(=O)O`, the growth inhibition is -6.9% (inactive).

In the case of `OCCN(CCO)c1cc(/C=C/c2c3ccccc3cc3ccccc23)nc2ccccc12`, the growth inhibition was 95.9% (active).

With `O=C(O)c1cc(C2CC2)nc2ccc(Br)cc12`, the growth inhibition was 1.7% (inactive).

On to `COC(=O)C(Cc1nc2ccccc2[nH]c1=O)C(=O)C(=O)Nc1ccc(OC)cc1[N+](=O)[O-]` (stereo not given), for which the growth inhibition is -9.5% (inactive).

For the compound `O=C1OCC(CN2CCC(n3c(=O)[nH]c4ccccc43)CC2)=C1c1ccccc1`, the growth inhibition was -4.65% (inactive).

Regarding `COc1cc2c(cc1OC)C(=O)/C(=C/c1ccc(N(C)C)cc1)CC2`, the growth inhibition was -58% (inactive).

Consider `COc1ccc2c(c1)N=C(NNC1=Nc3cc(OC)ccc3SC1)CS2`, for which the growth inhibition is 3.15% (inactive).

`O=C1c2ccccc2N2OC3(N4CCOCC4)CCCC3C12c1ccccc1` (stereo not given): the growth inhibition is 21.9% (inactive).

Consider `CC(=O)OCC(OC(C)=O)C1OC2OC(C)(C)OC2C1OS(C)(=O)=O` (stereo not given), for which the growth inhibition was 10.3% (inactive).

`O=C(c1ccccc1)[C@@H]1C[C@H](Sc2ccccc2)c2cc(Cl)ccc2N1`: the growth inhibition was -10.5% (inactive).

`O=C1CSSCC(=O)NCCCN1`: the growth inhibition was 1.15% (inactive).

`COC1(C)C=NCC(C)(C)NC(=O)C(C)(OC)C=NCC(C)(C)NC1=O` (stereo not given): the growth inhibition was -27.6% (inactive).

Consider `Cc1cc(CC(=S)[S-])[n+](C)c(CC(=S)S)c1`, for which the growth inhibition was 8.05% (inactive).

Values taken from PubChem BioAssay (NCI).
